# From PubChem BioAssay (NCATS)
# Records with an inconclusive call do not appear. A call without a number means that no potency is given here. The source made the active and inactive calls. Calls follow the shape of the dose curve; as a rule, active = well fitted cell-killing curve with a large enough effect; inconclusive = small, poorly fitted or top-dose-only effect, or effect the other way; inactive = no such curve, though single readings can be large or run the other way.
# Test: Quantitative High-Throughput drug screen in 47 multiple myeloma cell lines against the NCATS MIPE library collection: KMS34_JCRB cell viability assay (AID 1918985); also: nearly all actives have a fitted effect of over 40% in size
# Settings: KMS34 myeloma viability, CellTiter-Glo ATP luminescence, 48 h; series mostly up to 45.8 µM
# Text: PI: Beverly A. Mock Ph.D.
# Laboratory of Cancer Biology and Genetics,
# Center for Cancer Research, National Cancer Institute,
# National Institute of Health, Bethesda, Maryland
# Drug resistance and disease progression are common in multiple myeloma (MM) patients, underscoring the need for new therapeutic combinations. […] We hypothesized that effective combinations would reduce MYC expression and enhance p16 activity. […] These preclinical data identify potentially useful drug combinations for evaluation in drug-resistant MM and reveal potential mechanisms of combined drug sensitivity.
# Described herein is the primary MIPE qHTS used to cherrypick compounds. Validated compounds were then further tested for potential synergistic activiy.
# [1] Peat TJ, Gaikwad SM, Dubois W, Gyabaah-Kessie N, Zhang S, Gorjifard S, Phyo Z, Andres M, Hughitt VK, Simpson RM, Miller MA, Girvin AT, Taylor A, Williams D, D'Antonio N, Zhang Y, Rajagopalan A, Flietner E, Wilson K, Zhang X, Shinn P, Klumpp-Thomas C, McKnight C, Itkin Z, Chen L, Kazandijian D, Zhang J, Michalowski AM, Simmons JK, Keats J, Thomas CJ, Mock BA. Drug combinations identified by high-throughput screening promote cell cycle transition and upregulate Smad pathways in myeloma. Cancer Lett. 2023 Aug 1;568:216284. doi: 10.1016/j.canlet.2023.216284. Epub 2023 Jun 24. PMID: 37356470; PMCID: PMC10408729.
# SEQUENCE No. (e.g., 1, 2, 3, etc.); […] (e.g., Cells, Incubation, Reagent, etc.); VALUE and DESCRIPTION.
# 1; Cells; 5 uL; white, solid bottom 1536-well Greiner assay plate.
# 2; Compounds; 23 nL; Kalypsis pin tool (Wako USA) equipped with a 1536-well pin head to transfer to the assay plates.
# 3; Incubation; 48 hours; 37C incubation.
# 4; Reagent;5uL; CellTiter Glo (Promega).
# 5; Detector; 425V; Luminescence; Viewlux PerkinElmer.
# NOTES (numbers refer to Sequence numbers above)
# 1. The cell-based screening methods employed in this study were like those previously published. Briefly, the corresponding myeloma cell lines were screened in 1,536-well plates with 500 cells, 5-uL per well for inhibition of cell viability (assessed by measuring ATP levels with CellTiterGlo).
# 2. NCATS MIPE 4.0 library of approved and investigational drugs were added using the Kalypsis pin tool. Wells treated with DMSO only for 100% viability and media only for 0% viability were used as controls.
# 3. The assay plates were covered and incubated for 48 hours in a 37C, 5% CO2 incubator with controlled humidity.
# 4. After 48 hours, CellTilter-GloTM luminescent substrate mix (Promega) reagent was added to the assay plate and plates we incubated for 5 min at room temperature.
# 5. Signal was measured as median relative luminescence units on a ViewLux (PerkinElmer) multiplate reader.
# [1] Heske CM, Davis MI, Baumgart JT, Wilson K, Gormally MV, Chen L, Zhang X, Ceribelli M, Duveau DY, Guha R, Ferrer M, Arnaldez FI, Ji J, Tran HL, Zhang Y, Mendoza A, Helman LJ, Thomas CJ. Matrix Screen Identifies Synergistic Combination of PARP Inhibitors and Nicotinamide Phosphoribosyltransferase (NAMPT) Inhibitors in Ewing Sarcoma. Clin Cancer Res. 2017 Dec 1;23(23):7301-7311. doi: 10.1158/1078-0432.CCR-17-1121. Epub 2017 Sep 12. PMID: 28899971; PMCID: PMC6636827.
# Potency is read from the fitted curve at half-maximal effect.
row,Structure (SMILES),Potency
1,CNC(=O)c1cc(Oc2ccc(NC(=O)Nc3ccc(Cl)c(C(F)(F)F)c3)cc2)ccn1,20.9 µM (active)
2,CCOCC(O)COc1ccc(NC(=O)CC[S+](C)C)cc1 (stereo not given),inactive
3,COc1ccccc1OCC(O)COC(N)=O (stereo not given),inactive
4,CCN(CC)CC#CCOC(=O)C(O)(c1ccccc1)C1CCCCC1 (stereo not given),inactive
5,Cc1nnc(NS(=O)(=O)c2ccc(N)cc2)s1,18.7 µM (active)
6,CN1CCN(c2c(F)cc3c(=O)c(C(=O)O)cn4c3c2OCN4C)CC1,inactive
7,CN1CCCC(n2nc(Cc3ccc(Cl)cc3)c3ccccc3c2=O)CC1 (stereo not given),10.5 µM (active)
8,N=C(N)c1ccc(OCCCCCOc2ccc(C(=N)N)cc2)cc1,20.9 µM (active)
9,CCc1c2c(nc3ccc(OC(=O)N4CCC(N5CCCCC5)CC4)cc13)-c1cc3c(c(=O)n1C2)COC(=O)[C@]3(O)CC,1.18 µM (active)
10,Cc1onc(-c2ccccc2Cl)c1C(=O)N[C@@H]1C(=O)N2[C@@H]1SC(C)(C)[C@@H]2C(=O)O,inactive
11,CCOc1cc(N)c(Cl)cc1C(=O)NCC1CN(Cc2ccc(F)cc2)CCO1 (stereo not given),inactive
12,CC(=O)[C@H]1CC[C@H]2[C@@H]3CCC4=CC(=O)CC[C@]4(C)[C@H]3CC[C@]12C,inactive
13,O=C(N[C@H](CO)[C@H](O)c1ccc([N+](=O)[O-])cc1)C(Cl)Cl,inactive
14,CCN1CCCC1CNC(=O)c1cc(S(N)(=O)=O)ccc1OC (stereo not given),inactive
15,O=C(O)C1CCCN(CCC=C(c2ccccc2)c2ccccc2)C1 (stereo not given),inactive
16,CC(N)C12CC3CC(CC(C3)C1)C2 (stereo not given),inactive
17,COc1cnc(NS(=O)(=O)c2ccc(N)cc2)nc1,inactive
18,NC1(c2ccc(-c3nc4ccn5c(=O)[nH]nc5c4cc3-c3ccccc3)cc2)CCC1,9.35 µM (active)
19,NC(=O)c1cccc(N)c1,inactive
20,CC(C)C1CCC(C(=O)N[C@H](Cc2ccccc2)C(=O)O)CC1 (stereo not given in full),inactive

row,Structure (SMILES),Potency
1,C[C@@H](NCCCc1cccc(C(F)(F)F)c1)c1cccc2ccccc12,inactive
2,O=C(O)c1cccnc1,inactive
3,Nc1nc(F)nc2c1ncn2[C@@H]1O[C@H](CO)[C@@H](O)[C@@H]1O,0.296 µM (active)
4,COC(c1ccccc1)(c1ccccc1)[C@H](Oc1nc(C)cc(C)n1)C(=O)O,inactive
5,COc1cc([C@@H]2c3cc4c(cc3[C@H](O)[C@H]3COC(=O)[C@H]23)OCO4)cc(OC)c1OC,inactive
6,CC(C)(Sc1cc(C(C)(C)C)c(O)c(C(C)(C)C)c1)Sc1cc(C(C)(C)C)c(O)c(C(C)(C)C)c1,inactive
7,O=C(O)c1cc(=O)[nH]c(=O)[nH]1,inactive
8,CCN(C)C(=O)Oc1cccc([C@H](C)N(C)C)c1,inactive
9,Cc1ccc(S(=O)(=O)N[C@@H](Cc2ccccc2)C(=O)CCl)cc1,20.9 µM (active)
10,Nc1nc(=S)c2[nH]cnc2[nH]1,2.96 µM (active)
11,O=C(NCC1CN(c2ccc(N3CCOCC3=O)cc2)C(=O)O1)c1ccc(Cl)s1 (stereo not given),inactive
12,CCOC(=O)c1ccc(C#Cc2ccc3c(c2)C(C)(C)CCS3)nc1,inactive
13,CC(C)(C)NC(=O)[C@H]1CC[C@H]2[C@@H]3CC[C@H]4NC(=O)C=C[C@]4(C)[C@H]3CC[C@]12C,inactive
14,Cc1cccc(N(C)C(=S)Oc2ccc3ccccc3c2)c1,inactive
15,CCC(=O)O[C@]1(C(=O)SCF)[C@H](C)C[C@H]2[C@@H]3C[C@H](F)C4=CC(=O)C=C[C@]4(C)[C@@]3(F)[C@@H](O)C[C@@]21C,inactive
16,COC(=O)Nc1nc2ccc(Sc3ccccc3)cc2[nH]1,2.96 µM (active)
17,C#CCN[C@@H]1CCc2ccccc21,inactive
18,CCC(=O)O[C@]1(C(=O)CCl)[C@@H](C)C[C@H]2[C@@H]3CCC4=CC(=O)C=C[C@]4(C)[C@@]3(F)[C@@H](O)C[C@@]21C,inactive
19,CCCCS(=N)(=O)CCC(N)C(=O)O (stereo not given),inactive
20,C[C@@H]1CN(c2c(F)c(N)c3c(=O)c(C(=O)O)cn(C4CC4)c3c2F)C[C@H](C)N1,inactive
